Measured values reported in PubChem BioAssay AID1578 (Sanford-Burnham Center for Chemical Genomics, 2009).
Out of some 290,000 compounds screened, about 3,000 (1%) were called active. The full list was thinned out, with actives kept by preference. Values without a mark were called inactive. Cut-off read from the data, not from the text of the source: active = inhibition mostly above about 36% (no sharp cut-off); inactive = mostly below about 34%.

Assay: inhibition of NOD1-driven NF-kB reporter – cell-based, luminescence, uHTS, primary screen (AID 1578);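 note: HEK-293T reporter cells stimulated with the NOD1 agonist gamma-tri-DAP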
Conditions: NOD1-driven NF-kB luciferase reporter cells, at 4 µM, stronger effect = higher value
`CCOc1cc(C2/C(=C(/O)c3ccc(OC)cc3)C(=O)C(=O)N2CC2CCCO2)ccc1O` (centres undefined) showed an inhibition of -1.7%.
`O=C(Nc1nnc(S(=O)(=O)N2CCCCC2)s1)c1ccc(Cl)cc1` showed an inhibition of 37.5%.
Compound `CC(=O)c1cccc(NC(=O)c2ccc(N(Cc3ccccc3C)S(C)(=O)=O)cc2)c1` has an inhibition of 6.4%.
Work on `CCOc1ccc(S(=O)(=O)N(C)c2ccc(OCC(=O)NCCc3ccc(OC)cc3)cc2)cc1` yielded an inhibition of -14%.
`O=C(Cn1cnc2ccccc2c1=O)Nc1cccc(S(=O)(=O)N2CCCCC2)c1` gave an inhibition of 3.7%.
For `CN1CCC(OC(=O)c2ccco2)CC1`, the inhibition was -32.4%.
With `O=C1CCCN1S(=O)(=O)c1ccc(F)cc1` the inhibition was 5.5%.
For `CCN(CC)S(=O)(=O)c1ccc(S(=O)(=O)Nc2ccc(C(=O)N3CCCC3)cc2)cc1`, the inhibition was -2.4%.
Work on `O=C(NCC1CCCO1)c1ccc(S(=O)(=O)N2CCC(c3nc4ccc(Cl)cc4[nH]3)CC2)cc1` (centres undefined) yielded an inhibition of -25.9%.
With `COCCn1c(SCC(=O)NCC2CCCO2)nc2c(c1=O)SCC2` (centres undefined) the inhibition was -12.5%.
Work on `CC(C)c1ccc(NC(=O)COC(=O)CCC(=O)c2cccs2)cc1` yielded an inhibition of 5.4%.
Compound `COc1ccc(-c2[nH]ncc2CN2CCCC2c2nonc2C)c(F)c1` (centres undefined) has an inhibition of -55.4%.
Compound `CCOC(=O)CSc1ccc2nnc(-c3ccccc3)n2n1` has an inhibition of -21.3%.
With `Cc1ccc2c(c1)c1c3n2CCN(C(=O)CCl)C3CCC1` (centres undefined) the inhibition was 52.3%.
`CCOC(=O)CNC(=O)CSc1nnc(NC(=O)c2ccc(S(=O)(=O)N3CCOCC3)cc2)s1` showed an inhibition of -3.6%.
In the case of `O=C(N/N=C/C(Br)=C/c1ccccc1)c1cccnc1`, the inhibition is reported as 10.1%.
`N#C/C(=C\c1ccccc1[N+](=O)[O-])C(=O)NCc1ccccc1` gave an inhibition of -5%.
For `CCCCn1c(SCC(=O)Nc2cc(C(F)(F)F)ccc2Cl)nnc1C(CC)N(C)C` (centres undefined), the inhibition was -47.6%.
`COc1ccc(/C=C/C(=O)c2ccc[nH]2)c(OC)c1OC` showed an inhibition of -21.2%.
In the case of `Cc1ccccc1OCCCC(=O)Nc1nncs1`, the inhibition is reported as 51.4% (active).
Compound `O=c1nc(SCc2c(F)cccc2Cl)nc(-c2ccc(Cl)cc2)[nH]1` has an inhibition of 9.8%.
`COc1ccccc1N=c1oc2c(OC)cccc2cc1C(=O)NCc1ccco1` gave an inhibition of -182%.
For `COc1ccc(Cl)cc1NC(=O)CCc1nnc2ccc(N3CCC4(CC3)OCCO4)nn12`, the inhibition was 10.7%.
`CC(=O)c1c(-c2ccccc2)[nH]c2ccccc12` showed an inhibition of 5.8%.
`CCOC(=O)N1CCN(C(=O)CN(C2CCCCC2)S(=O)(=O)c2c(C)cc(C)cc2C)CC1` gave an inhibition of -2.2%.
For `CCCNC(=O)CN1C(=O)COc2ccc(S(=O)(=O)N3CCCCCC3)cc21`, the inhibition was -13.3%.
`COCCCn1c(SCC(=O)Nc2ccc(C(C)=O)cc2)nc2ccccc2c1=O` showed an inhibition of -25.3%.
Compound `CCN1CCCC1CNC(=O)C(=O)NC` (centres undefined) has an inhibition of -17.4%.
For `COc1ccc(Cc2nnc(SCC(=O)NC3CCCC3)o2)cc1`, the inhibition was 71.8% (active).
`O=C(O)CCCCCNC(=O)CCn1cnc2ccccc2c1=O` showed an inhibition of 21.1%.
In the case of `Cc1ccc(C(=O)N2CCN3C(=O)c4ccccc4C23c2ccc(Cl)cc2)cc1` (centres undefined), the inhibition is reported as -52.7%.
In the case of `COc1ccc2cnn(CCOc3ccccc3)c(=O)c2c1OC`, the inhibition is reported as -63%.
In the case of `O=C(/C=C\Nc1ccccn1)c1ccccc1`, the inhibition is reported as -49.1%.
With `COc1ccccc1OCCCC(=O)NC(C)c1ccccc1` (centres undefined) the inhibition was -14.4%.
For `Cn1c(/C=C/c2ccccc2)nc2ccccc21`, the inhibition was 48.9% (active).
In the case of `O=C(CSc1nnc(Cn2nnc3ccccc32)o1)N(Cc1ccc(F)cc1)c1ccccc1`, the inhibition is reported as 37.1%.
`O=[N+]([O-])c1cc(C(F)(F)F)ccc1Sc1ccccn1` gave an inhibition of -1.5%.
With `CN1CCN(CC(=O)N2c3ccccc3C(=O)Nc3cccnc32)CC1` the inhibition was -42.1%.
For `CCCOC(=O)c1[nH]c2c(c1C)C(=O)CC(c1ccc(OC)c(OC)c1)C2` (centres undefined), the inhibition was -5.9%.
Compound `COC(=O)c1cn(NC(=O)c2ccccc2[N+](=O)[O-])c(=O)c2ccccc12` has an inhibition of -27.3%.
Work on `COc1ccccc1/C=C(/C(=O)OCC(N)=O)c1ccccc1` yielded an inhibition of 0.8%.
In the case of `CCCc1nnc(NC(=O)C23CC4CC(CC(C4)C2)C3)s1`, the inhibition is reported as 0.1%.
In the case of `Cc1ccc(-c2nc(CS(=O)CC(=O)NC(C)CCc3ccccc3)c(C)o2)cc1` (centres undefined), the inhibition is reported as 41.4% (active).
In the case of `CCC(=O)Nc1cccc(C2=NOC3(C2)C[C@H](C(N)=O)N(C(=O)Cc2ccc([N+](=O)[O-])cc2)C3)c1` (some centres undefined), the inhibition is reported as 0%.
For `COc1cc(C(=O)NC2CC(C)(C)Cc3c2cnn3-c2ccccc2)cc(OC)c1OC` (centres undefined), the inhibition was -14.3%.
With `COC(=O)c1cc(=O)n(Cc2ccc3c(c2)OCO3)c(=Nc2ccc(F)cc2)s1` the inhibition was 48.7%.
For `COc1ccc(C2c3c(-c4ccccc4O)n[nH]c3C(=O)N2Cc2ccco2)cc1` (centres undefined), the inhibition was -5.9%.
For `O=C1CCc2cc(S(=O)(=O)N3CCC(C(=O)NCc4ccccn4)CC3)ccc2N1`, the inhibition was -15.8%.
`CCSc1nc(N)c(C#N)c(-c2ccccc2Cl)c1C#N` showed an inhibition of -2.6%.
`Cc1ccc(C(=O)Cn2c(C)cc(C)c(C#N)c2=O)cc1` showed an inhibition of -3.5%.
In the case of `Cc1ccc2nc(NC(=O)COC(=O)c3ccccn3)sc2c1`, the inhibition is reported as -22%.
In the case of `CCC(=O)Nc1nc2ccccc2n1CCN(C)C`, the inhibition is reported as -15.3%.
Work on `CCOc1ccc(C(=O)COC(C)=O)cc1` yielded an inhibition of 3.9%.
`CCCCc1c(O)nc(SCC(=O)c2ccccc2)n(-c2ccccc2)c1=O` showed an inhibition of -1.5%.
In the case of `Cc1cc(C)n(C(=O)/C(C#N)=N/Nc2cc(Cl)cc(Cl)c2)n1`, the inhibition is reported as 40.4% (active).
`C=CCn1c(/N=C/c2ccc(OC)cc2)nc2ccccc21` gave an inhibition of -6.3%.
With `Cc1ccccc1Cn1cc(C)c(=O)[nH]c1=O` the inhibition was -20.8%.
In the case of `COc1ccc(C(=O)C[n+]2ccc3ccccc3c2C)cc1`, the inhibition is reported as -2.3%.
For `CCN1CCN(CC(=O)N/N=C/c2cc(Br)cs2)CC1`, the inhibition was 104% (active).
`CC(=O)NC(CC(=O)Oc1ccc(C)cc1Br)c1ccccc1` (centres undefined) gave an inhibition of -28.4%.
With `O=C(NCc1ccccc1)c1c(Cl)nc(Cl)c(Cl)c1Cl` the inhibition was 54.5% (active).
Compound `COc1cc2ncnc(NCc3ccccc3)c2cc1OC` has an inhibition of -4.6%.
`O=S(=O)(Cc1ncc(C(F)(F)F)cc1Cl)c1ccccc1` showed an inhibition of 18%.
`CCC/S(C)=N/S(=O)(=O)c1ccc(C)cc1` (centres undefined) showed an inhibition of -6.2%.
